sEH activator: soluble epoxide hydrolase (human) activation. P34913. purified human sEH enzymatic activity, activator screen. activation, % at 2 µM. 91,000 compounds, 0.04% hits; in the data active = activation above about 37%
sEH inh: blocks human soluble epoxide hydrolase activity | P34913 | inhibition, % at 2 µM | 91,000 compounds, 0.34% hits | recombinant human sEH enzymatic activity assay; in the data active = inhibition above about 80%
CYP2C9 act: increases human cytochrome P450 2C9 activity | P11712 | 96,000 compounds, 1.4% hits | recombinant CYP2C9, luciferin-H conversion, luminescence; hits give high values; factor 1 = untreated enzyme, 0 = blocked | activation factor at 5 µM;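 active = activation factor of 2 or more for CYP2C9 at a 5 µM dose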;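 note: 0 = sulfaphenazole-blocked wells and 1 = vehicle-only wells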
CYP2C9 inhib: inhibitors of human CYP2C9; 96,000 compounds, 20% hits; AID 777; inhibition, % at 5 µM; CYP2C9 Supersomes, luciferin-H conversion, luminescence;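 active = blocking of liver enzyme CYP2C9 beyond about 50% at 5 µM, limit read from the data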
CYP2C19 inh: blocks human cytochrome P450 2C19 | inhibition, % at 5 µM | 96,000 compounds, 21% hits | AID 778 | CYP2C19 Supersomes, luciferin-H EGE luminescence, 30 min;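 active = CYP2C19 inhibition above a set limit at 5 µM in the primary screen, cut at about 50% in these data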;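 note: plate controls were negative control wells for no effect and 2.5 mM tranylcypromine positive control for full effect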
Target sequence (P33261 whole entry, looked up): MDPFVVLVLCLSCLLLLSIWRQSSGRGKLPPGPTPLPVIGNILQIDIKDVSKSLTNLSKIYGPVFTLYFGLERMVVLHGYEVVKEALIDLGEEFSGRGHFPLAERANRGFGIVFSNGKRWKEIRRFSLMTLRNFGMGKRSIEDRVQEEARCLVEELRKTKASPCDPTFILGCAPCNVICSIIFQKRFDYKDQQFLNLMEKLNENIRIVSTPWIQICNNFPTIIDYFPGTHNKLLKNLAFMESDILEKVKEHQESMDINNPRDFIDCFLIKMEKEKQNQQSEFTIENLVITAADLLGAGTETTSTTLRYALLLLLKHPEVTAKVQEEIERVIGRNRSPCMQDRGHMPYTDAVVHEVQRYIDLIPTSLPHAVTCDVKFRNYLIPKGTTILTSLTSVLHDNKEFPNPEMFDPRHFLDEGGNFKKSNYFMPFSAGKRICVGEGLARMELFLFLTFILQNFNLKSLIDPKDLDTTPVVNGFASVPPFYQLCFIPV
CYP2C19 activ: cytochrome P450 2C19 (human) activation; AID 1025; P33261; 96,000 tested, under 10 active; activation factor at 5 µM; recombinant CYP2C19, luciferin-H EGE luminescence; hits give high values; 0 = fully inhibited enzyme, 1 = untreated enzyme;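 active = activation factor of at least 2 at 5 µM in the primary screen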;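 note: 0 = wells with 2.5 mM tranylcypromine and 1 = vehicle-only wells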
* = called active by the depositor; / = not tested or not shown. An excerpt weighted towards active compounds, which were near 27% of everything screened.

SMILES	sEH activator	sEH inh	CYP2C9 act	CYP2C9 inhib	CYP2C19 inh	CYP2C19 activ
Cc1ccccc1OCCN1C(=O)NC2(CCCc3ccccc32)C1=O (stereo unspecified)	21.1	-17.3	1.5	-54.3	35.2	0.6
COc1ccc(S(=O)(=O)Cc2ccc(C(=O)NCc3cccs3)o2)cc1	-3.0	5.2	0.4	60.3*	27.3	0.7
O=C(CN(Cc1ccc(F)cc1)C(=O)CCC(=O)Nc1ccccn1)NCc1ccco1	-43.3	41.9	0.7	31.1	31.2	0.7
CC(C)(Oc1ccc(Cl)cc1)C(=O)OCn1nnc2ccccc2c1=O	/	/	0.5	50.7*	3.5	1
Cc1nnc(NCCc2ccccc2)n(N)c1=O	18.9	-16.5	1.1	-7.3	-11.0	1.1
Cc1cccc(N2CCN(S(C)(=O)=O)CC2)c1C	-6.4	7.5	0.8	15.8	12.6	0.9
CCCC(C)NS(=O)(=O)c1ccc(OC)c(C)c1 (stereo unspecified)	16.5	-14.0	1.8	-84.4	81.2*	0.2
CC(C)Cn1c2c(c(O)c(C(=O)Nc3ncccc3O)c1=O)CCCC2	-4.3	4.4	0.7	31.2	22.1	0.8
COc1cc(NC(=O)c2ccc3c(c2)OCO3)c2ncccc2c1	-5.9	8.3	/	/	/	/
N#CCCn1cc(/C=N/NC(=O)c2ccncc2)c(-c2ccccc2)n1	-5.7	5.8	0.3	67.8*	53.1*	0.5
CCc1ccccc1NC1c2ccccc2C(=O)N1Cc1ccco1 (stereo unspecified)	/	/	0.8	15.0	-0.5	1
Nc1nc(Nc2cccc(F)c2)nc2ccccc12	/	/	0.4	56.0*	62.1*	0.4
C=CCSc1nccc(-c2cc(Cl)sc2Cl)n1	2.3	-5.2	0.3	71.6*	80.5*	0.2
Cc1cccc2c1N(C(=O)c1ccco1)C(C)(C)c1ssc(=S)c1-2	3.8	-0.8	0.8	20.7	10.0	0.9
CC(C)COP(=O)(c1ccc(N(C)C)cc1)C(O)c1ccccn1 (stereo unspecified)	3.6	-6.4	0.8	17.4	66.7*	0.3
Cc1noc(C)c1COC(=O)c1cc(C)n(-c2ccccc2)c1C	13.7	-14.3	0.6	38.4	20.7	0.8
O=C(CCCN1C(=O)c2cccc3cccc(c23)C1=O)N1CCc2ccccc2C1	-7.0	6.8	4*	-295.5	52.5*	0.5
Nc1ccc(SC(F)(F)F)cc1C(=O)c1ccccc1	4.0	-3.4	0.7	32.6	31.7	0.7
COc1cc(C2c3c(-c4cc(Cl)c(C)cc4O)n[nH]c3C(=O)N2Cc2cccnc2)ccc1O (stereo unspecified)	-0.7	1.4	0.9	14.2	11.4	0.9
CCOc1ccccc1C1C(C(=O)OC)=C(N)OC2=C1C(=O)CCC2 (stereo unspecified)	/	/	0.3	69.5*	93.4*	0.1
CC(C)CCOCc1nc2sc3c(c2c(=O)[nH]1)CCC(C)C3 (stereo unspecified)	-20.1	18.7	0.3	71.9*	54.2*	0.5
Cc1cccc2cc(CN(Cc3nnnn3Cc3ccco3)C3CCCC3)c3nnnn3c12	-1.5	0.9	0.1	93.8*	92.3*	0.1
O=C(CSc1nnc(-c2ccc(Cl)s2)o1)N1CCOCC1	11.4	-9.9	1.1	-9.6	-4.2	1
CCn1nnnc1SCC(=O)N1c2ccccc2CCc2ccccc21	0.3	1.3	0.3	70.6*	90.9*	0.1
O=C(CCc1ccc(S(=O)(=O)N2CCOCC2)cc1)N1CCN(Cc2ccc3c(c2)OCO3)CC1	-18.2	17.3	0.2	77.4*	39.2	0.6
SMILES	sEH activator	sEH inh	CYP2C9 act	CYP2C9 inhib	CYP2C19 inh	CYP2C19 activ
O=C(Nc1nnc(C(F)(F)F)s1)c1ccc(N2C(=O)C3C4C=CC(C4)C3C2=O)cc1 (stereo unspecified)	-3.0	-1.3	0.7	29.5	-9.4	1.1
CCOC(=O)Nc1ccc(S(=O)(=O)Nc2cc(C)nc(C)n2)cc1	3.3	-4.6	0.8	16.1	-9.8	1.1
COc1cc(Cn2c(C(=O)O)cc3sccc32)cc(OC)c1OC	/	/	0.6	41.0	71.4*	0.3
O=C(Nc1ccc2c(c1)OCO2)Oc1ccccc1	-22.1	26.2	1	1.5	62.2*	0.4
Cc1noc(C)c1S(=O)(=O)Nc1ccc(C(=O)N2CCN(c3cccc(Cl)c3)CC2)cc1	-0.1	-0.3	0.2	79.4*	-5.7	1.1
COc1ccc(CNC(=O)c2csc(Cc3ccc(OC)cc3)n2)cc1	-4.2	6.3	0.3	66.8*	48.6	0.5
CCOC(=O)/C(=N/Nc1ccccc1)c1csc(Nc2ccccc2)n1	6.7	-7.1	0.6	43.7	7.1	0.9
Cc1ccc2nc(NC3=NCN(Cc4ccc5c(c4)OCO5)CN3)nc(C)c2c1	11.5	-13.6	/	/	/	/
C=CCn1c(Cc2ccc(OC)cc2)nnc1SCc1nc2ccccc2c(=O)[nH]1	/	/	0.9	13.4	15.5	0.8
CCCC(=O)N(c1ccc(OCC)cc1)C1C=CS(=O)(=O)C1 (stereo unspecified)	/	/	0.5	46.5	63.2*	0.4
CC1=C([N+](=O)[O-])C(c2cccc(Br)c2)C2=C(N1)c1ccccc1C2=O (stereo unspecified)	3.2	-0.9	0	98.3*	87.6*	0.1
O=C(NCCC1=CCCCC1)C1CCN(c2nc3ccccc3o2)CC1	-85.2	84.8*	0.6	40.4	22.8	0.8
Cn1c(=O)c(=O)n(C)c2cc(S(=O)(=O)Nc3ccc4c(c3)OCCO4)ccc21	-12.7	15.1	0.5	53.6*	-1.5	1
CC1CN(C(=O)c2ccccc2)OC(c2ccc3c(c2)OCO3)O1 (stereo unspecified)	2.5	-2.1	0.7	29.8	13.4	0.9
O=S(=O)(c1ccccc1)c1nc(-c2ccco2)oc1N1CCCCCC1	1.2	1.1	0.4	58.0*	65.9*	0.3
O=C(CCCN1C(=O)c2ccccc2C1=O)Nc1sc2c(c1C(=O)NCc1ccco1)CCC2	4.5	-7.1	0	96.0*	64.7*	0.4
N#CCc1ccc(NS(=O)(=O)c2cccs2)cc1	/	/	0.3	72.4*	85.9*	0.1
C=CCOc1ccc(C2C(C#N)=C(N)N(Nc3ccccc3)C3=C2C(=O)CCC3)cc1OC (stereo unspecified)	-20.7	20.7	0.3	70.2*	13.8	0.9
CCOC(=O)CN1NC2(CCC(C)CC2)NC1=S (stereo unspecified)	-6.0	6.7	1	-1.9	61.4*	0.4
COc1ccc(CNC(=O)CCCCCn2c(SCC#N)nc3cc4c(cc3c2=O)OCO4)cc1	/	/	0.1	93.6*	48.3	0.5
CC(=O)NCCc1nc2ccccc2n1Cc1ccccc1	3.9	-1.6	0.8	16.9	58.9*	0.4
Cc1cc2ccccc2c(=O)n1CC(=O)N1CCN(c2cccc(Cl)c2)CC1	-1.0	-0.4	1.2	-19.8	-7.8	1.1
CCn1c(NC(=O)c2ccc(COc3ccc(C)cc3[N+](=O)[O-])o2)nc2ccccc21	1.1	1.2	0.8	16.4	15.0	0.8
CCOC(=O)C(Cc1cc(C(C)=O)ccc1OC(C)C)C(=O)OCC	11.5	-11.4	0.4	61.2*	60.4*	0.4
